This note sets out measurements from PubChem BioAssay (EPA / NIEHS).

Where “and” joins values, the source holds several entries; their conditions need not be identical. Identical values can stand only once. More than one record can exist for a structure, and the calls need not agree. Calls of active or inactive are those of the source. The calls were made as follows: active = hit-call score of the fitted dose curve at least 0.9, where 1 is the maximum; inactive = score below 0.9.

Experiment [1] is described as follows: ATG_E_Box_CIS: Attagene CIS-FACTORIAL HepG2 Assay for human Enhancer Box (E-box) (AID 2282936). The note with it: HepG2 E-box cis-reporter transcription, actives raise or lower the signal. An outline of the steps:
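Measured 24 h post-dosing in HepG2 cells transfected with multiple cis-regulated reporter units, signal being reporter mRNA induction detected by fluorescent RT-PCR with capillary electrophoresis; gain or loss fitted against DMSO.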

The nature of experiment [2]: ATG_M_61_CIS: Attagene CIS-FACTORIAL HepG2 Assay for M61 Transcription Factor (Internal Marker) (AID 2282937). The note with it: HepG2 Attagene CIS-FACTORIAL M61 internal marker reporter; actives raise or lower the signal. The method in brief: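 HepG2 cells transiently transfected with multiplexed cis-promoter reporter units reporting endogenous transcription factor activity, measured 24 h after dosing. Reporter mRNA quantified by RT-PCR and capillary electrophoresis; bidirectional fit against DMSO baseline.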

Experiment [3] can be described thus: ATG_EGR_CIS: Attagene CIS-FACTORIAL HepG2 Assay for human Early Growth Response 1 (EGR1) (AID 2282938). The note with it: HepG2 Attagene CIS-FACTORIAL EGR reporter mRNA; actives raise or lower the signal. An outline of the steps: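 HepG2 cells transiently transfected with cis-element-driven multiplexed reporter units, dosed for 24 h. EGR1-element reporter mRNA quantified by RT-PCR, 6-FAM labelling, HpaI digestion and capillary electrophoresis; bidirectional fit versus DMSO.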

A short description of experiment [4]: ATG_M_19_CIS: Attagene CIS-FACTORIAL HepG2 Assay for M19 Transcription Factor (Internal Marker) (AID 2282939). The note with it: HepG2 Attagene CIS-FACTORIAL M19 internal marker reporter; actives raise or lower the signal. An outline of the steps:
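Readout: fluorescent reporter-transcript fragments by capillary electrophoresis after RT-PCR. Human HepG2 liver cells carried transfected MRTU constructs reporting endogenous transcription-factor activity; exposure 24 h. Gain or loss of signal fitted relative to DMSO.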

Experiment [5] can be described thus: ATG_Ets_CIS: Attagene CIS-FACTORIAL HepG2 Assay for human Erythroblast Transformation Specific (ETS) (AID 2282941). The note with it: HepG2 ETS cis-reporter transcription, actives raise or lower the signal. An outline of the steps: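 RT-PCR/capillary electrophoresis fluorescence read-out of reporter mRNA; HepG2 transient multi-reporter transfection; 24 h compound exposure; gain or loss of signal fitted bidirectionally relative to DMSO.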

For experiment [6], the target named is Hepatocyte nuclear factor 3-beta (Homo sapiens) (UniProt Q9Y261). As to the kind of experiment: ATG_FoxA2_CIS: Attagene CIS-FACTORIAL HepG2 Assay for human Forkhead box A2 (FOXA2) (AID 2282942). The note with it: HepG2 cis-reporter transcription factor activity, 24 h; actives raise or lower the signal. The method in brief:
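HepG2 transiently transfected with a multiplexed cis-promoter reporter library read endogenous FOXA2 activity. After 24 h compound exposure, reporter mRNA was quantified by RT-PCR, HpaI digestion and capillary electrophoresis. Bidirectional fit against DMSO.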

The nature of experiment [7]: ATG_FoxO_CIS: Attagene CIS-FACTORIAL HepG2 Assay for human Forkhead box O (FoxO) (AID 2282943). The note with it: HepG2 Attagene cis-reporter, FoxO element, mRNA; actives raise or lower the signal. An outline of the steps: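 HepG2 cells transiently transfected with cis-promoter-driven multiple reporter transcription units; 24 h after chemical dosing, reporter mRNA quantified by RT-PCR, fluorescent primer extension, HpaI digestion and capillary electrophoresis. Bidirectional fitting versus DMSO baseline.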

A short description of experiment [8]: ATG_GATA_CIS: Attagene CIS-FACTORIAL HepG2 Assay for human GATA Binding Protein (AID 2282944). The note with it: HepG2 GATA cis-element reporter, Attagene multiplex mRNA; actives raise or lower the signal. The method in brief: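 Read-out: fluorescent reporter mRNA fragments resolved by capillary electrophoresis after RT-PCR. Human liver HepG2 cells carried transiently transfected cis-regulated reporter constructs; chemicals incubated 24 h; gain or loss of signal fitted relative to DMSO.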

The nature of experiment [9]: ATG_ISRE_CIS: Attagene CIS-FACTORIAL HepG2 Assay for human Interferon Regulatory Factor 1 (IRF1) binding to an Interferon-Stimulated Response Element (ISRE) (AID 2282948). The note with it: HepG2 ISRE cis-reporter (Attagene), mRNA transcription readout; actives raise or lower the signal. An outline of the steps: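 Read-out: fluorescent RT-PCR products resolved by capillary electrophoresis, reporting endogenous transcription factor activity via ISRE-driven reporter mRNA in transfected HepG2 cells dosed for 24 h; gain or loss fitted relative to DMSO.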

Experiment [10] is described as follows: ATG_M_32_CIS: Attagene CIS-FACTORIAL HepG2 Assay for M32 Transcription Factor (Internal Marker) (AID 2282949).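 Also: background control marker of the multiplexed CIS panel rather than a real target.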 The note with it: HepG2 Attagene cis-factorial M32 reporter, mRNA; actives raise or lower the signal. The method in brief:
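Using DMSO as baseline, bidirectional curve fits were applied to reporter mRNA signals. These came from transiently transfected HepG2 cells exposed for 24 h, with RNA analysed by RT-PCR, FAM primer extension, HpaI digestion and CE.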

Experiment [11] can be described thus: ATG_M_06_CIS: Attagene CIS-FACTORIAL HepG2 Assay for M06 Transcription Factor (Internal Marker) (AID 2282950). The note with it: HepG2 Attagene CIS-FACTORIAL M06 internal marker reporter; actives raise or lower the signal. The method in brief:
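Terse: HepG2, transient MRTU transfection (FuGene 6), 24 h dosing; total RNA, oligo(dT) RT, PCR, FAM label, HpaI cut, capillary electrophoresis; bidirectional fit vs DMSO baseline; background-control endpoint.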

In experiment [12] the target is Hepatocyte nuclear factor 6 (Homo sapiens) (UniProt Q9UBC0). Description: ATG_HNF6_CIS: Attagene CIS-FACTORIAL HepG2 Assay for human Hepatocyte Nuclear Factor 6 (HNF6) (AID 2282952). The note with it: HepG2 Attagene cis-factorial HNF6 reporter transcription; actives raise or lower the signal. The method in brief:
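Twenty-four-hour chemical treatment of reporter-transfected HepG2 cells precedes RNA isolation, DNase-treated reverse transcription and PCR of reporter sequences. Labelled fragments are sized by capillary electrophoresis and fitted bidirectionally versus DMSO.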

Experiment [13] concerns the target Heat shock factor protein 1 (Homo sapiens) (UniProt Q00613). As to the kind of experiment: ATG_HSE_CIS: Attagene CIS-FACTORIAL HepG2 Assay for human Heat Shock Transcription Factor 1 (HSE) (AID 2282953). The note with it: HepG2 HSE cis-reporter, Attagene RNA transcription; actives raise or lower the signal. An outline of the steps:
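Read-out: fluorescence of reporter-specific RT-PCR fragments separated by capillary electrophoresis. HepG2 carrying transfected cis-element reporter units; 24 h dosing; activity fitted in both directions relative to DMSO baseline.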

The nature of experiment [14]: ATG_MRE_CIS: Attagene CIS-FACTORIAL HepG2 Assay for human Metal Responsive Element (MRE) (AID 2282954). The note with it: HepG2 MRE cis-reporter transcription, Attagene multiplex; actives raise or lower the signal. The method in brief:
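Readout: capillary electrophoresis of 6-FAM-labelled, HpaI-digested RT-PCR reporter products. System: HepG2 cells carrying transient multiplexed cis reporters, dosed 24 h. Analysis: bidirectional fit, DMSO baseline.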

Experiment [15] is described as follows: ATG_ERE_CIS: Attagene CIS-FACTORIAL HepG2 Assay for Estrogen Response Element (ERE) (AID 2282940). The note with it: HepG2 ERE cis-reporter, Attagene RNA transcript; actives raise or lower the signal. An outline of the steps:
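Readout: reporter mRNA induction by RT-PCR, FAM-labelled primer extension, HpaI digestion and capillary electrophoresis, 24 h after dosing transfected HepG2 cells. Endogenous transcription factors act on cis-element-regulated reporters. Gain or loss fitted against DMSO.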

A short description of experiment [16]: ATG_GLI_CIS: Attagene CIS-FACTORIAL HepG2 Assay for human Zinc Finger Protein GLI1 (AID 2282945). The note with it: HepG2, Attagene cis-factorial reporter mRNA, GLI element; actives raise or lower the signal. An outline of the steps: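 HepG2 cells transiently transfected with cis-promoter multiplexed reporter units report endogenous transcription factor activity. After 24 h chemical exposure, reporter mRNA was quantified by RT-PCR, 6-FAM labelling, HpaI digestion and capillary electrophoresis, with bidirectional fitting against DMSO.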

In experiment [17] the target is Bile acid receptor (Homo sapiens) (UniProt Q96RI1). Description: ATG_IR1_CIS: Attagene CIS-FACTORIAL HepG2 Assay for human Nuclear Receptor Subfamily 1 Group H Member 4 (NR1H4), IR1 submotif (AID 2282946). The note with it: IR1 reporter transcription, actives raise or lower the signal. An outline of the steps: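 Readout: reporter transcript levels by RT-PCR with fluorescent capillary electrophoresis, from HepG2 cells transiently transfected with multiplexed cis-regulated reporters and dosed 24 h. Gain- or loss-of-signal fitted versus DMSO negative control.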
Bile acid receptor (Homo sapiens), sequence (Q96RI1 whole entry, looked up): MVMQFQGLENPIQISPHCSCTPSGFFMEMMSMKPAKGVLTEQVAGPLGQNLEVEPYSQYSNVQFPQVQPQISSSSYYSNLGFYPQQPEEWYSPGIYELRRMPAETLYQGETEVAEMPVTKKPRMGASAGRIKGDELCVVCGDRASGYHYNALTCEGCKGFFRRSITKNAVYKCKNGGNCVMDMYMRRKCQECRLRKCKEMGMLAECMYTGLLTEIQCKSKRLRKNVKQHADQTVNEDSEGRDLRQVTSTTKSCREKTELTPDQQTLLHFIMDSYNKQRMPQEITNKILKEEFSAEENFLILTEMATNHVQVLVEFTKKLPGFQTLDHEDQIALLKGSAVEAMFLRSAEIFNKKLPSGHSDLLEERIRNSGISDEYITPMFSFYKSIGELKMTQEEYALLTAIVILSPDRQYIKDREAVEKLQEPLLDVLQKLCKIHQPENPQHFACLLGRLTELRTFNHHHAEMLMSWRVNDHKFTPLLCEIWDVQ

The nature of experiment [18]: ATG_GRE_CIS: Attagene CIS-FACTORIAL HepG2 Assay for human Glucocorticoid Response Elements (GRE) (AID 2282947). The note with it: HepG2 GRE cis-reporter, Attagene multiplex mRNA; actives raise or lower the signal. An outline of the steps: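 HepG2, transient cis-reporter transfection, 24 h. Reporter mRNA: RT-PCR then CE, fluorescence. Fit both directions vs DMSO.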

Experiment [19] deals with Hypoxia-inducible factor 1-alpha (Homo sapiens) (UniProt Q16665). Description: ATG_HIF1a_CIS: Attagene CIS-FACTORIAL HepG2 Assay for human Hypoxia Inducible Factor 1 (HIF1A) (AID 2282951). The note with it: HepG2 Attagene cis-factorial HIF1a reporter transcription; actives raise or lower the signal. The method in brief:
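HepG2 cells transiently transfected with multiple cis-regulated reporter transcription units measure endogenous transcription factor activity. After 24 h exposure, reporter mRNA is quantified by RT-PCR with 6-FAM labelling, HpaI digestion and capillary electrophoresis. Bidirectional fitting against DMSO.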

Experiment [20] can be described thus: ATG_PBREM_CIS: Attagene CIS-FACTORIAL HepG2 Assay for human Phenobarbital-responsive Enhancer Module (PBREM) (AID 2282955). The note with it: HepG2 PBREM cis-reporter, Attagene multiplexed transcription; actives raise or lower the signal. An outline of the steps:
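HepG2 cells transiently transfected with multiple cis-regulated reporter units measure endogenous transcription factor activity; 24 h compound exposure. Reporter mRNA quantified by RT-PCR, fluorescent labelling, HpaI digestion and capillary electrophoresis; bidirectional fit versus DMSO.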

Hepatocyte nuclear factor 6 (Homo sapiens), sequence (Q9UBC0 whole entry, looked up, the tested form may be a part): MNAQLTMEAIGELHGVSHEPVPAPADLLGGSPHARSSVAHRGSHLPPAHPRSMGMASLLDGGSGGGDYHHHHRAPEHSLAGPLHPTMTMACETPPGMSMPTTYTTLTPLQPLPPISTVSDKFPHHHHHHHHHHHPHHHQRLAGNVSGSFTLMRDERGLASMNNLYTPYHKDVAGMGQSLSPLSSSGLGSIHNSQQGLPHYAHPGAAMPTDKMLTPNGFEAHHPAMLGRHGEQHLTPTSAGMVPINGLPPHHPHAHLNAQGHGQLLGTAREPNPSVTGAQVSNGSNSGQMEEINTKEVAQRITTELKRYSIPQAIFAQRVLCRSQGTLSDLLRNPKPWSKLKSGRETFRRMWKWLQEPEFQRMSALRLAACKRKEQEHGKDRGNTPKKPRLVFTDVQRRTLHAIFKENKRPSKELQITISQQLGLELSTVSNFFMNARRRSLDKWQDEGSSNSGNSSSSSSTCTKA
Hepatocyte nuclear factor 3-beta (Homo sapiens), sequence (Q9Y261 whole entry, looked up): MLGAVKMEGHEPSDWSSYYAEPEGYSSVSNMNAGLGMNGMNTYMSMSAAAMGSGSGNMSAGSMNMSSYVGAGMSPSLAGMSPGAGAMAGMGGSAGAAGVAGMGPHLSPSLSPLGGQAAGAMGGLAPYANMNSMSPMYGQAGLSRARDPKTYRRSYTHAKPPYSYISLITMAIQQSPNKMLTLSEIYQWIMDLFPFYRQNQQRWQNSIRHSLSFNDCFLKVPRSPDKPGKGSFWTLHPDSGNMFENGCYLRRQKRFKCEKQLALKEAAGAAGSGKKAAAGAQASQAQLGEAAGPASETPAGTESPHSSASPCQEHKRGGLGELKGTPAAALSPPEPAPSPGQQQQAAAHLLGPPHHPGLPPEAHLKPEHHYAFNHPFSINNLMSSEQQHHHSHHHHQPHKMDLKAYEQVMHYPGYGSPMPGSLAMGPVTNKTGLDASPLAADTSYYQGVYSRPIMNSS
Heat shock factor protein 1 (Homo sapiens), sequence (Q00613 whole entry, looked up, the tested form may be a part): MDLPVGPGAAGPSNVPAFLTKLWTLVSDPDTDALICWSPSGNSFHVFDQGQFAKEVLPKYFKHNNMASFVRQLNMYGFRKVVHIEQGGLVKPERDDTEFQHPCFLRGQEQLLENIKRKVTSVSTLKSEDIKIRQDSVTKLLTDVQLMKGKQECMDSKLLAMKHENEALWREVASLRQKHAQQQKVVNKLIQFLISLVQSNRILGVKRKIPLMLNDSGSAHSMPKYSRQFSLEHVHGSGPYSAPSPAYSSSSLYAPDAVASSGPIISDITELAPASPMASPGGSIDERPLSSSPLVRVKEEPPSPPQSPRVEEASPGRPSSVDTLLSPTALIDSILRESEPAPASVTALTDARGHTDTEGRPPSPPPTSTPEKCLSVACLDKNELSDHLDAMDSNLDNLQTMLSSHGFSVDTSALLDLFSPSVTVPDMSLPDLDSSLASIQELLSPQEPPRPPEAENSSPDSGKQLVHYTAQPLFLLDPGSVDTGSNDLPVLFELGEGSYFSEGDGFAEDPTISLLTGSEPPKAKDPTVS
Hypoxia-inducible factor 1-alpha (Homo sapiens), sequence (Q16665 whole entry, looked up): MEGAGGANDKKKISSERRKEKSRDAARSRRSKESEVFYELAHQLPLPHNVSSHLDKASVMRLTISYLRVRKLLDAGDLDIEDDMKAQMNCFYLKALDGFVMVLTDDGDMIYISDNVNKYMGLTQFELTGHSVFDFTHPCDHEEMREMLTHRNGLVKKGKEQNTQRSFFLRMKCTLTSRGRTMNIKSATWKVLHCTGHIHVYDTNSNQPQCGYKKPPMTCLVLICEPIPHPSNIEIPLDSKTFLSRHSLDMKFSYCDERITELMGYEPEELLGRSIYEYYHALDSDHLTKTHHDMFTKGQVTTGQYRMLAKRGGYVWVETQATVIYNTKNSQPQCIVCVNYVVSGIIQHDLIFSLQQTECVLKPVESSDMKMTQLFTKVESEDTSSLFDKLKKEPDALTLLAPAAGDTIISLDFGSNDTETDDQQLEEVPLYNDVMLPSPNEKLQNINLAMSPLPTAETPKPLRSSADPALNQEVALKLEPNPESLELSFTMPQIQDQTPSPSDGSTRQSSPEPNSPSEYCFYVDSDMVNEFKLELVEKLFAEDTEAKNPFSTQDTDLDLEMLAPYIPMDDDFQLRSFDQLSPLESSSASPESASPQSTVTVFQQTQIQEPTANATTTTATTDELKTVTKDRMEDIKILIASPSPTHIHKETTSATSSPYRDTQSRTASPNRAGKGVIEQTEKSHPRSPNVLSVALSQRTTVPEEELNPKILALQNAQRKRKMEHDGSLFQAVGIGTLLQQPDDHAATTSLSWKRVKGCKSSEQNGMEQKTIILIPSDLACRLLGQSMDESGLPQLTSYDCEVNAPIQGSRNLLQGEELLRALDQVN

The term AC50 denotes the concentration giving half of the maximal activity seen. Regarding `CC(=O)O[C@]1(C(C)=O)CC[C@H]2[C@@H]3C=C(Cl)C4=CC(=O)[C@@H]5C[C@@H]5[C@]4(C)[C@H]3CC[C@@]21C`, the half-maximal activity concentration (AC50) in experiment [1] is 165 µM (active) and 78.6 µM (active) and 50.5 µM (active); in experiment [3], 27.9 µM (active) and 40.3 µM (active) and 100 µM (active); in experiment [4], 180 µM (active); in experiment [7] it was 150 µM (active) and 158 µM (active) and 48.6 µM (active); in experiment [8], 174 µM (active) and 48.9 µM (active); in [9], 77.5 µM (active). Further, the concentration at half-maximal activity (AC50) in experiment [12] was 165 µM (active) and 57.2 µM (active); in experiment [13] it was 83.8 µM (active) [middle of 4 runs]; in experiment [14] it was 100 µM (active) [middle of 4 runs]. For the same compound, the result in [1], in [2], in experiment [3], in [4], in [5] and in experiment [6] was inactive. The result in [7], in [8], in [9], in experiment [10], in [11] and in [12] was inactive. Further, the outcome in [13] and in experiment [14] was inactive.

As to `CC(=O)[C@@]1(O)CC[C@H]2[C@@H]3CCC4=CC(=O)CC[C@]4(C)[C@H]3CC[C@@]21C`, the AC50 in [1] was 4.34 µM (active) and 27 µM (active) and 33.6 µM (active). Moreover, the result in [1], in [2], in experiment [3], in experiment [4], in [5] and in experiment [6] was inactive. The call in experiment [7], in [8], in [9], in experiment [10], in experiment [11] and in experiment [12] was inactive. Moreover, the result in experiment [13] and in [14] was inactive.

Take `CSc1ccc(Oc2ccc(S(N)(=O)=O)cc2CN(C)C)cc1C`: the result in experiment [1], in [2], in experiment [3], in [4], in experiment [15] and in experiment [5] was inactive. The compound was called inactive in [6], in experiment [7], in experiment [8], in experiment [16], in experiment [17] and in experiment [18]. Also, the result in experiment [9], in [10], in experiment [11], in [19], in experiment [12] and in experiment [13] was inactive. Also, the outcome in experiment [14] and in [20] was inactive.
